Out of some 87,000 compounds screened, about 540 (0.62%) were called active. No rule for the calls is given here. Shown is part of a subset that was picked to be rich in actives. Entries with a potency or affinity are not part of this list.

The test in a line: MT1-MMP gene expression reporter suppression – cell-based, luciferase reporter, luminescence (AID 618).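 Also: actives suppress MT1-MMP promoter-driven transcription so potencies describe inhibitors.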 Conditions: MT1-MMP promoter luciferase reporter cells.
Turning to `Cc1ccc(-c2nnn(CCC(=O)NC(C)(C)C)n2)cc1`, the call was inactive.
The value for `COC(=O)N1[C@H](C)C=C[C@]1(Cc1ccccc1)C(=O)OC` was “inactive”; that for `CCOC(=O)c1c(C)[nH]c(C(=O)Nc2ccc3c(c2)OCO3)c1C` was “inactive”.
Take `Nn1c(COc2ccccc2)nnc1SCc1cc(=O)[nH]c2ccccc12`: the call was inactive.
With `O=C(Nc1ccc(N2CCCC2=O)cc1)c1cccc(F)c1`, the outcome was inactive.
Regarding `C/C=C/COC(=O)c1[nH]c2c(c1C)C(=O)CC(c1ccco1)C2` (stereo not given), the outcome was active.
Under `COc1ccccc1/C=N/NC(=O)C1=NNC(c2ccccc2)(c2ccccc2)C1` stands “inactive”; under `COC(=O)c1ccc(Cn2nc(C(F)(F)F)cc2C)cc1`, “inactive”.
For the molecule `COc1ccccc1NC(=O)C1C2CCCCC21` (stereo not given), the outcome was inactive.
In the case of `CCOC(=O)CCn1c(=O)c2c(nc(Br)n2Cc2ccccc2)n(C)c1=O`, the result was inactive.
As for `COC(=O)/C=c1/sc2nc3ccccc3n2c1=O`, the result was inactive.
Take `C=CCOC(=O)c1[nH]c2c(c1C)C(=O)CC(c1ccco1)C2` (stereo not given): the outcome was active.
Take `COc1ccc(N2CCN(C(=O)CCNS(=O)(=O)c3cccs3)CC2)cc1`: the result was inactive.
Consider `Cc1ccc(-c2nnc(-c3ccc(Br)cc3)o2)o1`, for which the result was inactive.
Turning to `CCn1cnc2c1c(=O)n(Cc1csc(-c3ccccc3)n1)c(=O)n2Cc1ccccc1`, the call was inactive.
Regarding `O=C1CSC(=NC2CCCCC2)N1`, the result was inactive.
With `Clc1cccc(-c2nc(-c3ccccn3)no2)c1`, the result was active.
Under `O=C(Nc1ccc(N2C(=O)C3C4C=CC(C4)C3C2=O)cc1)Nc1nncs1` (stereo not given) stands “inactive”.
The value for `CCOc1cc(-c2noc(N)c2C(=O)OC)cc(OCC)c1OCC` was “inactive”.
With `Cc1cccc2cc(CN(Cc3cccs3)C3(c4nnnn4C4CCCC4)CCCC3)c(=O)[nH]c12`, the molecule was called inactive.
The value for `COCCn1c(C)cc(C(=O)COC(=O)c2ccc(-n3nc(C)cc3C)cc2)c1C` was “inactive”.
The value for `COc1ccc(NC(=O)N2c3ccccc3CC2C)cc1OC` (stereo not given) was “inactive”.
In the case of `CC(C)CNC(=O)c1ccccc1NC(=O)c1ccccc1N(C)S(C)(=O)=O`, the molecule was called inactive.
`C=CCNc1ncnc2c1cnn2-c1cccc(C)c1`: the outcome was inactive.
Under `COC(=O)C12CC3CC(C1)CC(n1cnc(Cl)n1)(C3)C2` stands “inactive”.
For `O=c1cc(CSc2nnnn2-c2ccccc2)nc2nc[nH]n12`, the call was inactive.
As for `COC(=O)c1ccc(Nc2nc(C)cc(C)n2)cc1`, the molecule was called inactive.
On to `CCN(CC)c1ccc2cc(C(C)=O)c(=O)oc2c1`, for which the molecule was called inactive.
In the case of `CCOc1ccc(-c2cc(CCCC(=O)NCCc3ccccc3)no2)cc1`, the molecule was called inactive.
As for `O=C(NCc1ccco1)C(c1ccccc1)N(C(=O)Cc1cccs1)c1ccccc1` (stereo not given), the outcome was inactive.
Turning to `CCOC(=O)c1c(NC(=O)CCl)sc(C(=O)N(CC)CC)c1C`, the result was active.
For the molecule `CCC(O)c1cc2c(cc1NC(=O)c1cccs1)OCCO2` (stereo not given), the result was inactive.
For the molecule `Oc1ccc(/C=C/c2cc(O)cc(O)c2)cc1`, the outcome was active.
The value for `COc1ccc(N2CCN(C(=O)CSc3nnc(-c4cccnc4)n3-c3ccc(F)cc3)CC2)cc1` was “inactive”.
The value for `COc1ccccc1C(=O)Nc1nc(-c2cccs2)c(NC(C)=O)s1` was “inactive”; that for `O=S(=O)(c1ccc2c(c1)nc(COc1ccc(Cl)cc1)n2CC1CCCO1)N1CCOCC1` (stereo not given) was “active”.
For `O=C(CNC(=O)c1ccco1)NCC(=O)OC(C(=O)c1ccccc1)c1ccc(Cl)cc1` (stereo not given), the call was inactive.
Consider `Cc1nc2ncnn2c(C)c1CCC(=O)Oc1ccccc1`, for which the molecule was classed as inactive.
For the molecule `Cn1c(/C=C/c2ccc([N+](=O)[O-])o2)nc2ccccc2c1=O`, the molecule was classed as active.
Turning to `COc1ccc(NC(=O)NCCCN2CCc3ccccc3C2)cc1`, the molecule was classed as inactive.
Take `Cc1nn(-c2ccccc2)c2c1C1(C(=O)N(C(C)C)c3ccccc31)C(C#N)=C(N)O2` (stereo not given): the molecule was classed as inactive.
As for `O=C(c1cccs1)c1no[n+]([O-])c1C(=O)c1cccs1`, the call was active.
Regarding `CCN(CC)CC(O)COc1ccccc1C(=O)CCc1ccccc1` (stereo not given), the call was inactive.
Turning to `Cc1nn(C)c(C)c1S(=O)(=O)N1CCC(C(=O)NCC2COc3ccccc3O2)CC1` (stereo not given), the result was inactive.
Regarding `CCOC(=O)c1ccc2nc(NC(=O)c3cccs3)sc2c1`, the molecule was classed as inactive.
For the molecule `Cc1cc(C)nc(NC(=O)c2cc3ccccc3o2)n1`, the molecule was called inactive.
On to `COCc1nnc(NC(=O)c2cc(Cl)ccc2OC)s1`, for which the result was inactive.
With `S=c1sc2c(N3CCOCC3)ncnc2n1-c1ccccc1`, the call was inactive.
Consider `CC1C=CC(C)C(C(=O)O)C1C(=O)O` (stereo not given), for which the molecule was classed as inactive.
In the case of `CN(C)c1ccc(N/C=C/C(=O)c2ccccc2)cc1`, the molecule was classed as active.
`CC1=C(C#N)C(c2cccnc2)C2=C(CC(c3ccc(Cl)cc3)CC2=O)N1` (stereo not given): the call was inactive.
For the molecule `COc1ccc(NC(=S)N/C(=N/CS(=O)(=O)c2ccccc2)c2ccccc2)cc1`, the call was inactive.
Regarding `COC(=O)c1ccccc1NC(=O)CSc1nnc(-c2ccc(C)cc2)o1`, the call was inactive.
On to `COc1ccc(CCNC(=O)C2CCN(S(C)(=O)=O)CC2)cc1OC`, for which the result was inactive.
For the molecule `CCOc1cc(N2CCOCC2)c(OCC)cc1NC(=O)CCS(=O)(=O)c1ccc(Cl)cc1`, the molecule was classed as inactive.
For `COc1ccc(S(=O)(=O)Cc2ccc(C(=O)N3CCN(c4ncccn4)CC3)o2)cc1`, the molecule was classed as inactive.
In the case of `Cc1cc(C(=O)CN2C(=O)c3ccccc3C2=O)c(C)n1Cc1cccs1`, the call was inactive.
In the case of `COc1ccc(-c2noc(-c3ccc4c(c3)OCO4)n2)cc1`, the molecule was called inactive.
On to `CC1=NC(=O)C(N=Nc2cccc(O)c2)N1c1ccccc1` (stereo not given), for which the result was inactive.
Under `CCSc1nnc(NC(=O)CSc2nc3c(c(=O)n2C)SC(C)C3)s1` (stereo not given) stands “inactive”; under `FC(F)Sc1ccc(N=C2NN=C(c3ccc4c(c3)OCCO4)CS2)cc1`, “inactive”; under `CCCCCn1c(N)c(-c2nc3ccccc3s2)c2c([N+](=O)[O-])nn(C)c(=O)c21`, “inactive”.
Under `CCCCc1ccc(Nc2nc(CCC)cc(=O)[nH]2)cc1` stands “inactive”.
For `CCOC(=O)c1cc(C)sc1NC(=O)CCC(=O)O`, the call was inactive.
The value for `CNS(=O)(=O)c1ccc(Oc2ccc(S(=O)(=O)NC)cc2)cc1` was “inactive”.
Under `COc1cc(/C=N/NC(=O)CCc2c(C)n[nH]c2C)ccc1O` stands “inactive”; under `COc1ccc(N2CCN(C(=O)c3ccc(CS(=O)(=O)c4ccc(OC)cc4)o3)CC2)cc1`, “inactive”; under `CCCCOc1ccccc1C1CC(=O)NC2=C1C(=O)CCC2` (stereo not given), “active”.
As for `Cc1ccc2c(c1)-c1ccccc1S(=O)(=O)N2`, the outcome was inactive.
As to `CS(=O)(=O)N(Cc1ccccc1)c1ccccc1C(=O)N1CCN(c2ccccc2)CC1`, the outcome was inactive.
As for `c1cc(-c2nc3cc(Cc4ccc5oc(-c6ccncc6)nc5c4)ccc3o2)ccn1`, the call was inactive.
Take `CCOC(=O)Cn1cc(C(=O)OC)c2ccccc21`: the outcome was inactive.
`C=CCNC(=O)C1CCN(c2nc(C)cc(-c3ccccc3)n2)CC1`: the outcome was inactive.
For the molecule `CCOC(=O)CNC(=O)c1cn(CC(C)C)c(=O)c2cc(OC)c(OC)cc12`, the molecule was called inactive.
For the molecule `O=C(O)c1c2c(nc3ccc(F)cc13)CCC2`, the molecule was classed as inactive.
`CC(C)COC(=O)CNc1n[nH]c(=S)[nH]c1=O`: the call was inactive.
For `CCCOC(=O)c1[nH]c2c(c1C)C(=O)CC(c1ccc(OC)c(OC)c1)C2` (stereo not given), the molecule was called inactive.
The value for `CC(=O)c1ccc(-c2nc3ccccc3n2C)o1` was “inactive”; that for `COc1ccc2nc(NC(=O)c3cc(C)oc3C)sc2c1` was “inactive”.
As to `NC(=O)c1cc(Cl)cn(-c2ccccc2)c1=O`, the molecule was classed as inactive.
For `O=C(CCCOc1ccc(Cl)cc1Cl)N1CCN(c2ccccn2)CC1`, the result was inactive.
As to `Cc1ccc(-c2nnc(Nc3ccccc3)o2)cc1`, the call was active.
In the case of `Cc1ccc(S(=O)(=O)NCCC(=O)Nc2nnc(C)s2)cc1`, the molecule was classed as inactive.
As for `COc1ccc(OC)c(-n2c(-c3ccccc3)n[nH]c2=S)c1`, the molecule was called inactive.
For the molecule `CCCCC(=O)Nc1ccc2oc(-c3ccncc3)nc2c1`, the molecule was called inactive.
`CCOc1ccc(C(=O)NCCCn2ccnc2)cc1`: the outcome was inactive.
`Cc1nc2c(ccc3nc(NC(=O)c4ccc5c(c4)OCCO5)sc32)s1`: the result was active.
Consider `Clc1ccc(-c2nnc3n2CCCCC3)cc1`, for which the result was inactive.
Regarding `CCC(C)C(=O)N1CCc2cc(-c3csc(N)n3)ccc21` (stereo not given), the molecule was classed as inactive.
Regarding `CN(C)c1ccc(C(=O)c2ccccc2)cc1`, the molecule was classed as inactive.
The value for `O=C(OCn1ncc(Br)c(Br)c1=O)c1ccc(F)cc1` was “active”; that for `N#Cc1nn(-c2ccccc2)nc1N1CCCCC1` was “inactive”.
In the case of `Cc1ccc2oc(-c3ccco3)nc2c1`, the outcome was inactive.
On to `Cc1ccc(S(=O)(=O)N2CCN(C(=O)N3CCOCC3)C2c2ccc(N(C)C)cc2)cc1` (stereo not given), for which the molecule was classed as inactive.
As for `CN(C(=O)c1ccno1)c1nnc(-c2cnccn2)s1`, the molecule was called inactive.
Turning to `CC1NC(=O)NC1CCCCC(=O)O` (stereo not given), the outcome was inactive.
Regarding `CN(C)c1ncc(C2=C(Cl)C(=O)C(N3CCCC3)=C(Cl)C2=O)s1`, the molecule was called inactive.
On to `O=C(NCc1ccc(F)cc1)C1CCC(=O)N1CCc1ccccc1` (stereo not given), for which the molecule was classed as inactive.
The value for `Cc1cc(N2CCC(C)CC2)n2ncc(-c3ccccc3)c2n1` was “inactive”; that for `CCOC(=O)C(NS(=O)(=O)c1ccc(Br)cc1)C(C)C` (stereo not given) was “inactive”.
Regarding `Cc1ccc(-c2nc(CS(=O)(=O)CC(=O)NC3CCCCC3C)c(C)o2)cc1` (stereo not given), the molecule was called inactive.
As for `O=C(CCc1ccccc1)c1ccc2c(c1)OCCCO2`, the outcome was inactive.
For `O=c1cc(CO)oc(CN2CCN(c3ccccc3F)CC2)c1O`, the molecule was called inactive.
As for `CCSC1=C(C#N)C(c2ccccc2C)CC(=O)N1` (stereo not given), the call was inactive.
The value for `Cc1ccn(Cc2n[nH]c(=S)n2Cc2ccccc2)n1` was “inactive”; that for `CC(=O)Nc1ccc(C(=O)CSc2nnnn2C(C)C)cc1` was “inactive”.
Consider `COc1ccc(C(=O)N2CCN(c3cccc(Cl)c3)CC2)c(OC)c1`, for which the outcome was inactive.
In the case of `CCC(C)n1c(SC(C)C#N)nc2ccccc2c1=O` (stereo not given), the result was inactive.
`COc1ccc(NC(=O)c2cc(CN3C(=O)c4ccccc4C3=O)ccc2OC)cn1`: the molecule was called inactive.
Turning to `COc1ccccc1Nc1nc(NCCO)c2ccccc2n1`, the molecule was classed as inactive.
In the case of `Cc1ccc(N(C(C)C(=O)N2CCC(C)CC2)S(C)(=O)=O)cc1C` (stereo not given), the molecule was classed as inactive.
The value for `COc1ccc(Nc2cc(C)nc(-n3nc(C)cc3C)n2)cc1` was “active”; that for `CCCCCCCNC1=CC(=O)CC(c2ccco2)C1` (stereo not given) was “inactive”.
As for `O=C(CCl)N(c1ccccc1)c1c[nH]c2ccccc12`, the outcome was active.
The value for `Cc1cc(NC(=O)COC(=O)[C@H](Cc2c[nH]c3ccccc23)NC(=O)c2ccc(F)cc2)no1` was “inactive”.
`Cn1nnnc1Sc1ncnc2scc(-c3ccc(F)cc3)c12`: the molecule was called inactive.
Take `O=C(COc1ccc(Cl)cc1)NCc1nnc(SCC(=O)NCc2ccc3c(c2)OCO3)o1`: the outcome was inactive.
Take `CCC(CC)C(=O)NCCc1cc2c(C)ccc(C)c2[nH]c1=O`: the call was inactive.
As for `COc1ccc(C)cc1S(=O)(=O)N1CCC(C(=O)NCCC2=CCCCC2)CC1`, the molecule was called inactive.
Regarding `COc1cc(OC)cc(-c2nc3cc(C)ccc3o2)c1`, the outcome was inactive.
`Cc1ccc2ccc(C3C(=O)c4ccccc4C3=O)nc2c1`: the result was inactive.
Take `Cc1ccc(NC(=O)NC(=O)N(c2ccccc2)S(C)(=O)=O)cc1`: the molecule was called inactive.
The value for `Nc1ccc2oc(-c3cccc(Br)c3)nc2c1` was “inactive”; that for `Cc1ccc(NC(=O)CN(C)C(=O)CSc2nc3ccccc3c(=O)n2Cc2ccco2)cc1` was “inactive”.
Consider `CC1CCN(C(=S)c2ccc3c(c2)OCO3)CC1`, for which the result was inactive.

For the origin of these results see PubChem BioAssay AID618 (Sanford-Burnham Center for Chemical Genomics, 2007).
